Data: PubChem BioAssay AID1508600 (Functional Genomics Laboratory (NCATS/FGL), 2020)
Hit rate of the full screen: of about 53,000 sequences, about 3,700 (7%) were called active.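 Rule for the calls: active = gene knockdowns whose robust z-score for IL-1 alpha signal is at least 2 or at most -2, so actives lie on both sides; inactive = the rest.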 Shown is part of a subset that was picked to be rich in actives.

Assay: Components of the Cytosolic LPS Sensing Pathway: Gene Identification via Genome-wide siRNA Screen
Conditions: RAW264.7 macrophages, IL-1a HTRF, actives lie on both sides, screened at 100 nM (by protocol), cells primed 5 h with Pam3CSK4 first
Description: Non-canonical inflammasome activation by cytosolic LPS is a critical component of the host response to Gram-negative bacterial infection, however we lack a comprehensive understanding of the cellular processes that control this pathway. Here we describe a genome-wide siRNA screen to identify genes regulating the mouse macrophage IL-1 alpha response to cytosolic LPS.
RAW264.7 cells were maintained in complete DMEM media, comprising DMEM with 4.5 g/L glucose, 10% FBS (Gemini Bio-Products, West Sacramento, CA), 2 mM Glutamine (Lonza) and 20 mM HEPES (Lonza), hereafter complete DMEM.
The RNAi screen was conducted in 384-well format using the Ambion Silencer Mouse Genome siRNA Library (#4391425), which consists of three unique, nonoverlapping, nonpooled siRNAs for each of 17,000 gene targets. siRNA reagents ([…]) were stamped into 384-well white flat-bottom microplates (Corning, 3570) using a Velocity11 VPrep liquid handling system (Agilent) integrated into a BioCel robotic platform (Agilent) in columns 1-22, leaving columns 23-24 empty for negative (Ambion, Negative control #1) and positive (mouse Casp4) controls, respectively. The median value of each plate's negative control column was used to normalize sample wells, and the positive control was used to assess transfection efficiency and assay performance.
Lipofectamine RNAiMAX Transfection Reagent ([…]; Invitrogen) was added in […] serum-free, antibiotic-free media to plate wells using a Thermo Scientific Matrix WellMate and Microplate Stacker. Plates were incubated for 45 min at room temperature to allow for the sufficient formation of siRNA-lipid complexes. Cells were seeded at a density of 1x10^4 cells per well in 20 microL media containing 20% (vol/vol) FBS without antibiotics. The final concentration of siRNA in each well was 100 nM. Cells were cultured for 48h at 37 degrees C in 5% CO2 before addition of […] of TLR ligand Pam3CSK4 for 5 hours. The medium was then removed, replaced with […] growth media and cell were transfected with […] of LipidA and TransIT-TKO (Mirus) for 24 hour. At the end of the LipidA treatment, […] of supernatant was transferred to a 384 Greiner Bio-one non-binding low volume plate and […] of IL-1a HTRF reagent (Cisbio, 62MIL1APEH) was added and incubated at room temperature overnight. The plates were read on an EnVision plate reader (PerkinElmer). Cell viability was measured by adding 20ul Cell Titer Glo to the original plate and running a luminescence read on the EnVision. The quantified IL-1a signal for each siRNA gene-targeted well was divided by the median of the negative control wells and multiplied by 100 to achieve a negative control normalized value for each well/siRNA. This normalized value was then used to generate a robust z-score by first taking the log of each value and then by subtracting the median and dividing by the […].

Row | Sequence | z-score
1 | GGCAGAGAGAUGUUACAAGTT against Ccl8 | 0.408 (inactive)
2 | CCCUAUGGACUGAGUUUGUTT against Olfr183 | -0.036 (inactive)
3 | GCAGGAGUCAAAUUUUCUATT against Nemp1 | -0.795 (inactive)
4 | GGAAGACCUUCUUAAACACTT against Prokr2 | 1.26 (inactive)
5 | GGGAAAAGAGAGUGGUGUATT against Rab27a | -0.26 (inactive)
6 | CGUGGAUGAUACCAAAAUGTT against Igsf21 | -0.73 (inactive)
7 | GGAGUGAAGAUCUGAUUGCTT against Aaas | -1.63 (inactive)
8 | GCAUCAGAGAAGUGCGAGCTT against Pafah2 | -0.0121 (inactive)
9 | GCCAUGAUACCUUGUUAUUTT against Plppr5 | 1.08 (inactive)
10 | CGGCGGUGUGUUGUUUUAGTT against Hmces | 0.36 (inactive)
11 | GGUCCUAGGCCUACUCAUCTT against Cd46 | -0.318 (inactive)
12 | GCCAGGGACUUGCUAUUGATT against Txlna | -0.24 (inactive)
13 | GCUUGUGAGUGGAACUUUCTT against Mcm6 | 0.62 (inactive)
14 | GGUACAAGGUCAUCAUGAGTT against Olfr1341 | -2.85 (active)
15 | GGUGAGCAAAGCCAAGAAGTT against Sgpl1 | -1.42 (inactive)
16 | GGACUGUGAUUGUUUCAGATT against Mep1a | -0.0817 (inactive)
17 | GGACAGAGUUACCUAGGCATT against Ticrr | -2.81 (active)
18 | GGUUGCUCACUCAUUUAACTT against Pa2g4 | 2.18 (active)
19 | GCUUGAUGGUAAAAAGGUUTT against Atl1 | -1.18 (inactive)
20 | CCAUGGACCAAAUGAAGUUTT against Cd44 | 2.59 (active)
21 | GCGUGGAUUACAUUUCUCUTT against Depdc1a | 0.392 (inactive)
22 | GCCCUUUCGCCUAUGGUUUTT against Tedc1 | 0.931 (inactive)
23 | GGACAGAUAGGAUUAGAGATT against Igfbp5 | 0.215 (inactive)
24 | GGAGUUUGUUAAUUUCGCATT against Rundc3a | 0.612 (inactive)
25 | CCAUACACAACAUUCCAGATT against Slc39a11 | 0.0339 (inactive)
26 | GGAAGUGGAGGAAAAGAAGTT against Pdcd7 | -2.52 (active)
27 | GGAUGAAGACAGUCAAAUGTT against Lypd3 | 0.261 (inactive)
28 | GGUUGUUUCCAGUAUUCUGTT against Apc2 | 1.18 (inactive)
29 | GGGAUCCUUAUUUCAUACUTT against Olfr868 | 1.16 (inactive)
30 | GCCAUGUUCCCAUUUAACUTT against A730018C14Rik | 1.34 (inactive)
